About 79,000 compounds went through this panel and 15% of them were active in at least one assay; those are over-represented in the sample as a whole. Values without a mark were called inactive. The source made the active and inactive calls. No stated cut-off is given here; in the data, active means growth inhibition above about 70%; inactive means the rest.
Assay: NCI Yeast Anticancer Drug Screen. Data for the mec2-1 strain (AID 157)
Conditions: S. cerevisiae mec2-1 strain, at 50.0 µM, active compounds read high
Procedure, shortened: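 Using mec2-1 yeast: add compound, measure growth, express inhibition versus vehicle-treated cultures.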

Row | SMILES | growth inhibition
1 | CCNC(CCCC1CCCCC1)C(=O)O (stereo not given) | -18.4%
2 | O=C(Nc1ccc(Cl)cc1)Nc1nnc2nc(C3(c4nc5nnc(NC(=O)Nc6ccc(Cl)cc6)n5[nH]c4=O)CCCC3=O)c(=O)[nH]n12 | -19.5%
3 | C=C(Br)CN1CCC2(c3ccccc3)C(=O)C([Se]c3ccccc3)CCC12 (stereo not given) | 8.15%
4 | O=C(NCCCCNCCCNC(=O)c1ccc([N+](=O)[O-])cc1)c1ccc([N+](=O)[O-])cc1 | 4.1%
5 | CCCCN=C(C)CC(=O)CC(=O)c1ccccc1 | 23.1%
6 | CCc1cccc(C)c1NC(=O)CCc1nnc2s/c(=C\c3cccc4ccccc34)c(=O)n12 | 16.5%
7 | COC(=O)C(C(=O)C(=O)Nc1ccc(C)cc1)c1nc2ccc([N+](=O)[O-])cc2[nH]c1=O (stereo not given) | 15.2%
8 | CCCCCCC(=O)/C=C/c1ccccc1OC | -12.2%
9 | Clc1ccc(OCCBr)cc1 | 27.9%
10 | NC(CCC(=O)NC(CSCNC(=O)Nc1ccc(Cl)cc1)C(=O)NCC(=O)O)C(=O)O (stereo not given) | 4.4%
11 | C=C1N(C)c2ccccc2C1(C)C | 10.2%
12 | CCCCC1(N=[N+]=[N-])C(=O)c2cccc3c2N(CCC3)C1=O (stereo not given) | 30.9%
13 | COC(=O)c1ccc(OC(=O)Nc2cccc(C(C)=O)c2)cc1 | 14.9%
14 | CCCCCNC(=S)NNC(N)=O | -0.15%
15 | c1ccc2c(c1)ccc1c2c[n+](CCCCCCCC[n+]2cc3c4ccccc4ccc3c3ccccc32)c2ccccc12 | 92.2% (active)
16 | CN(C)/N=N/c1nc2c(c(=O)n(C)c(=O)n2C)n1C | 20.2%
17 | CC1(C)OC2COC(CNS(C)(=O)=O)C2O1 (stereo not given) | -12.2%
18 | O=c1c2nn3c(=O)n(-c4ccccc4)c(=O)c3nn2c(=O)n1-c1ccccc1 | -10.6%
19 | O=C(COc1ccc(Cl)c(Cl)c1)Nc1ccc(C(=O)CCl)cc1 | 31.3%
20 | CSc1ncc(Br)c(Sc2nccn2C)n1 | 7.3%

Row | SMILES | growth inhibition
21 | N#CCCCN1CCOCC1 | -20.9%
22 | CCOC(=O)NNC(=O)C1CSC(c2ccccc2)N1C(C)=O (stereo not given) | -13.4%
23 | Cc1ccc(S(=O)(=O)ON2C(=O)c3cccc4cc([N+](=O)[O-])cc(c34)C2=O)cc1 | 45%
24 | COc1ccccc1-n1nnc2c(N)nc(N)nc21 | -12.2%
25 | N[C@@H](C[C@H]1CCC(=O)[C@@H]2O[C@H]12)C(=O)O | -12.8%
26 | Cc1c(O)c2ccc3ccccc3c2oc1=O | 5.75%
27 | Cc1cccc(C(=O)c2ccccc2)c1C(=O)O | 2.45%
28 | Fc1cccc(Cl)c1CSc1n[nH]c(C(F)(F)F)n1 | -24.1%
29 | O=C(c1ccccc1)N1C(=S)N=C(Nc2ccccc2)C1=Nc1ccccc1 | -27.1%
30 | COc1ccc(C2(C(OC)OC)NC(=O)N(Cc3ccccc3)C2=O)cc1 (stereo not given) | -10.6%
31 | CC(C)(CCc1nc2ccccc2[nH]1)C(=O)O | -6.35%
32 | Nc1ccc(NC(=S)Nc2ccccc2)cc1 | -18.3%
33 | COc1ccc(/C=C2\N=C(c3cc(OC)c(OC)c(OC)c3)OC2=O)cc1 | 13.1%
34 | CC(C)(C)OC(=O)C(C1NC(C(=O)O)C(C)(C)S1)N1C(=O)c2ccccc2C1=O (stereo not given) | -43%
35 | O=C(N/N=C/c1ccccc1[O-])c1ccccc1O.O=C(N/N=C/c1ccccc1[O-])c1ccccc1O.[Fe+2] | -10.1%
36 | Cc1ccc(NCC(=O)N2CC(=O)Nc3ccccc32)cc1 | -21%
37 | O=C(Oc1c(Cl)cc([N+](=O)[O-])cc1[N+](=O)[O-])Sc1ccccc1 | 99.7% (active)
38 | COC(=O)c1ccccc1OC(C)=O | 11.4%
39 | O=[N+]([O-])c1cc(Br)c(F)cc1F | 4.85%
40 | COc1cc(C(=O)Nc2cccc3ccccc23)c(Br)c(OC)c1OC | 17.3%

— PubChem BioAssay (NCI)
